The results in this text go back to the supplement of paper PMC10338343.

± gives the standard deviation.

The test system of the assay is MILI (PIWIL2) piRISC loaded with piRNA #1 (26 nt). The assay is described as follows: pre-steady-state target cleavage rate (min^-1); guide: piRNA #1 5'p-UGAGGUAGUAGGUUGUAUAGUAUCCA; MIWI and MILI are mouse PIWI proteins and EfPiwi is from a freshwater sponge; tags in brackets are library labels; higher = faster piRNA-guided slicing of the target. Particulars: auxiliary factor: 500 nM mouse GTSF1. The method, boiled down: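 Active affinity-purified piRISC (1 nM) loaded with one synthetic guide was mixed with a transcribed, DNA-blocked target RNA library (0.1 nM), with or without 500 nM GTSF1 partner protein, in HEPES–potassium acetate buffer at 33 °C for 0–8 or 0–960 min. Uncleaved targets were sequenced, normalised to depth and to weakly complementary targets, and pooled across three trials, with k3 capped at 0.0001 min^-1. The pre-steady-state cleavage rate was determined with a burst-and-steady-state fit.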
For the sequence GGAGACCUAUGAAUACAACCUCACUACCUCA, the “pre-steady-state target cleavage rate” value was found to be 0.00378 ± 0.0031.
In the case of GGAGACCUAUGUAUACAAGCUACUACCUCA it was 0.147 ± 0.013; in that of GGAGACCUAUGUAUACUACCUUCUACCUCA, 0.00348 ± 0.0016; in that of GGAGACCUUACUAUACAACCAUACUACCUCA, 0.0055 ± 0.0037.
Under GGAGACCAUACAAUACAACGUACUACCUCA stands 0.0186 ± 0.0044; under GGAGACCUAUCUAUACUACGUACUACCUCA, 0.013 ± 0.0024; under GGAGACCUAUGUAUACUUCCUACUACCUCA, 0.0232 ± 0.005.
With GGAGACCUUACUAUACAACCUACUACGACA, the “pre-steady-state target cleavage rate” value came to 0.119 ± 0.021.
Take GGAGACCUUUCUAUUCAACCUACUACCUCA: the “pre-steady-state target cleavage rate” value turned out to be 0.0926 ± 0.012.
As for GGAGACCUUACUAAUCAACCUACUACCUCA, the “pre-steady-state target cleavage rate” value came out at 0.11 ± 0.016.
In the case of GGAGACCUAUCUUAUCAACCUACUACCUCA, the “pre-steady-state target cleavage rate” value worked out at 0.0106 ± 0.0025.
Consider GGAGACCUAAGUAUACAACCUACUACCACA, for which the “pre-steady-state target cleavage rate” value worked out at 0.0885 ± 0.012.
Under GGAGACCUAUCUUAACAACCUACUACCUCA stands 0.0183 ± 0.0045; under GGAGUGGAUAGUAUUCAACCUACUACCUCA, 0.106 ± 0.011; under GGAGACCUUACUAAACAAGCUACUACCUCA, 0.231 ± 0.018.
Consider GGAGACCUAUGAUAACAACCUACUAUCCUCA, for which the “pre-steady-state target cleavage rate” value was determined as 0.00426 ± 0.003.
